# According to PubChem BioAssay (EPA / NIEHS):
# Records with an inconclusive call do not appear. Active and inactive are the calls of the source. How the source made its calls: active means hit-call score of the fitted dose curve at least 0.9, where 1 is the maximum; inconclusive means response in the unintended direction; inactive means score below 0.9.
# Target: Peroxisome proliferator-activated receptor gamma (Homo sapiens) (UniProt P37231)
# Experiment: NVS_NR_hPPARg: NovaScreen (NVS) Nuclear Receptor Binding Assay for human Peroxisome Proliferator-activated Receptor gamma (PPARg) (AID 2283370)
# Description: NVS_NR_hPPARg is a biochemical, single-readout assay that uses extracted gene-proteins in a cell-free assay. Measurements were taken 2 hours after chemical dosing in a 384-well plate.NVS_NR_hPPARg is one of one assay component(s) measured or calculated from the NVS_NR_hPPARg assay. It is designed to make measurements of fluorescent polarization, a form of binding reporter, as detected with fluorescence polarization signals by Fluorescence Polarization technology.Data from the assay component NVS_NR_hPPARg was analyzed into 1 assay endpoint. This assay endpoint, NVS_NR_hPPARg, was analyzed in the positive analysis fitting direction relative to DMSO as the negative control and baseline of activity. Using a type of binding reporter, loss-of-signal activity can be used to understand changes in the binding as they relate to the gene PPARG. Furthermore, this assay endpoint can be referred to as a primary readout, because the performed assay has only produced 1 assay endpoint. To generalize the intended target to other relatable targets, this assay endpoint is annotated to the nuclear receptor intended target family, where the subfamily is non-steroidal.
# Binding assays used specific radioligands (tritiated, iodinated) with non-radioactive competitive displacement ligands in agonist or antagonist protocols (as indicated) and various reference compounds and inhibitors to titrate specific binding to receptors and transporters. Most enzyme assays (CYPs, kinases, phosphatases, proteases, HDACs) used recombinant protein and specific substrates (fluorescence mostly, some colorimetric and radioactive) and inhibitors, followed by a biochemical separation of substrate and product. All assays for the biochemical HTS were initially run in duplicate at a single concentration (10 uM for CYP450 assays and 25 uM for all others). […] Each assay was run with positive and negative controls, and concurrent controls on every plate. The follow-up (secondary) screen tested active chemical-pairs in concentration series, as well as a few additional assays not tested in the primary screen, some selected negative inactives, and several cases re-run in the concentration series for confirmatory purposes.
# Chain of Peroxisome proliferator-activated receptor gamma (Homo sapiens) (P37231 whole entry, looked up): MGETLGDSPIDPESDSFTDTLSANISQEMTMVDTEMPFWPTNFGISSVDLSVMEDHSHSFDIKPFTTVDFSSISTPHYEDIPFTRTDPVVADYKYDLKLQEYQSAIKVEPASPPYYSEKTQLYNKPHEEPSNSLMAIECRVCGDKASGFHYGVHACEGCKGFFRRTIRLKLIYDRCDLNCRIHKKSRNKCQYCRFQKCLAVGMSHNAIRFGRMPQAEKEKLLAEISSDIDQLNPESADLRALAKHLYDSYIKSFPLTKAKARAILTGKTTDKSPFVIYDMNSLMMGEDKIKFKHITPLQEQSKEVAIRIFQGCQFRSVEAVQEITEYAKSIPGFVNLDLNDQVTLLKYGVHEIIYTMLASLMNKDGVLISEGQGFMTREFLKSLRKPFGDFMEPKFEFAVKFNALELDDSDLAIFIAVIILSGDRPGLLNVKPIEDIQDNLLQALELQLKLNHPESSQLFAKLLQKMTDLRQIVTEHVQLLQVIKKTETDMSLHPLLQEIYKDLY
Structure (SMILES),AC50,outcome
O=C(O)COc1cc(Cl)c(Cl)cc1Cl,7.47 µM (active),–
O=C1c2ccccc2C(=O)C1C(=O)C(c1ccccc1)c1ccc(Cl)cc1 (configuration not stated),16.2 µM (active),–
CCC[CH2][Sn]([CH2]CCC)([CH2]CCC)[CH2]CCC,–,inactive
O=S1OC[C@@H]2[C@H](CO1)[C@]1(Cl)C(Cl)=C(Cl)[C@@]2(Cl)C1(Cl)Cl (some centres not stated),14.9 µM (active),–
O=[N+]([O-])c1ccccc1O,–,inactive
O=S1(=O)OC(c2cc(Br)c(O)c(Br)c2)(c2cc(Br)c(O)c(Br)c2)c2ccccc21,2.87 µM (active),–
O=[N+]([O-])c1ccc(Cl)c([N+](=O)[O-])c1,–,inactive
CC(=Cc1ccccc1)[N+](=O)[O-],–,inactive
COc1ccccc1N,–,inactive
Cc1cc(Cl)ccc1OC(C)C(=O)O (configuration not stated),–,inactive
COCCl,4.2 µM (active),–
CCOCn1c(-c2ccc(Cl)cc2)c(C#N)c(Br)c1C(F)(F)F,–,inactive
O=C(CCl)Nc1ccccc1,–,inactive
CC(C)N(C(=O)CCl)c1ccccc1,–,inactive
Oc1c(Br)cc(Br)cc1Br,–,inactive
Oc1cc(Cl)c(Cl)cc1Cl,–,inactive
CCC[CH2][Sn]([Cl])([Cl])[CH2]CCC,–,inactive
